Screening data as filed in PubChem BioAssay.
Rows were chosen to be rich in hits. Some 12% of all compounds tested hit in one or more screens of this group.
JMJD2A Tudor inh – inhibitors of human JMJD2A Tudor domain; AlphaScreen JMJD2A-Tudor / H3K4me3 peptide binding; Potency, µM (titrated, usually from 114 µM), for the others: top-dose activity change, negative = inhibition, hits mostly inhibitors; 390,000 tested, 4.4% active; AID 504339; also: % is scaled to controls: 0 for no effect and ±100 for the full control effect; nearly all actives have a fitted effect of over 50% in size
G9a inh – blocks human histone lysine methyltransferase G9a | G9a H3K9 monomethylation, AlphaScreen, 2 h | 350,000 tested, 8.8% active | AID 504332 | Potency, µM (top dose mostly 102 µM), inactives show at the top dose activity, negative = inhibition, usual class: inhibitors; also: % is scaled to controls: 0 for no effect and ±100 for the full control effect; nearly all actives have a fitted effect of over 75% in size
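Step 1: enzyme (final 20 nM) with compound, 15 min RT. Step 2: substrate peptide 500 nM and SAM 20 uM, 2 h RT. Step 3: anti-H3K9me1 antibody and AlphaScreen beads, 10 min, then plate read.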
HP1b binding inh – inhibitors of HP1-beta chromodomain binding to methylated histone tails | AlphaScreen HP1-beta / biotin-H3K9me3 peptide binding | Potency, µM (highest dose often 114 µM), inactives show top-dose activity change, negative = inhibition, usual class: inhibitors | 390,000 tested, 0.56% active; also: nearly all actives have a fitted effect of over 70% in size
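Compound inhibition of the preformed complex between 50 nM HP1-beta and 50 nM biotinylated H3K9me3 peptide was read by AlphaScreen. Buffer was PBS pH 7.4 with 0.01% Tween-20. Incubations ran 30 min at room temperature, with 10 ug/mL donor/acceptor beads.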
Sfp inh – blocks B. subtilis Sfp PPTase activity | AID 1490 | Potency, µM, for inactives: largest response in the series, negative = inhibition, most hits filed as inhibitors | 310,000 tested, 3.5% active | Q9F4F7 | Biochemical Sfp PPTase activity, qHTS;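 also: the enzyme is Sfp with the accession as filed and its product quenches rhodamine fluorescence; 0% = enzyme reaction without inhibitor and -100% = no enzyme wells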
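Compounds were incubated with enzyme (final 15 nM) for 15 min at room temperature before substrate addition started the reaction. Fluorescence at 525 nm excitation, 598 nm emission was recorded immediately and after 30 minutes.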
BAZ2B inh – blocks human BAZ2B; AlphaScreen BAZ2B-H3K14Ac peptide displacement; AID 504333; 360,000 tested, 4.4% active; Potency, µM (series often up to 114 µM), for the others: top-dose activity change, negative = inhibition, hits mostly inhibitors; also: % is scaled to controls: 0 for no effect and ±100 for the full control effect; nearly all actives have a fitted effect of over 60% in size
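AlphaScreen displacement: compounds (up to 110uM) incubated 30 min at room temperature with a preformed 50 nM BAZ2B/50 nM biotinylated H3K14Ac peptide complex in PBS pH 7.4 with Tween-20. Donor and acceptor beads at 10 ug/mL final added, 20 min light-protected before reading.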
L3MBTL1 inh – inhibitors of human L3MBTL1; Q9Y468; AlphaScreen L3MBTL1–H3K9me1 peptide binding; Potency, µM (titrated, usually from 57.1 µM), without a hit: top-dose activity, negative = inhibition, usual class: inhibitors; 230,000 tested, 0.66% active; AID 485360; also: % is scaled to controls: 0 for no effect and ±100 for the full control effect; nearly all actives have a fitted effect of over 60% in size
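L3MBTL1 (50 nM) pre-complexed 30 min with biotinylated H3(1-15)K9me1 peptide (75 nM), then compounds added for 30 min at room temperature; AlphaScreen streptavidin donor/nickel chelate acceptor beads (10 ug/mL final) read after 30 min dark incubation.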
The depositor's hits bear a star; ? = inconclusive; / = not tested or not shown; [ ] = remark or other dose. Calls follow the shape of the dose curve; as a rule, active = well fitted curve in the direction sought with a large enough effect; inconclusive = small, poorly fitted or top-dose-only effect, or another doubt; inactive = no such curve, though single readings can be large; an effect the other way counts as inactive or inconclusive. Potency is read from the fitted curve at half-maximal effect.

SMILES	JMJD2A Tudor inh	G9a inh	HP1b binding inh	Sfp inh	BAZ2B inh	L3MBTL1 inh
O=C1NC(=O)N(c2cccc(Br)c2)C(=O)/C1=C/c1ccsc1	-11%	10µM*	29%	20µM*	-2%	/
Oc1ccc(Cl)cc1CN1CCN(Cc2ccccc2)CC1	-24%[57.1 µM]	?	72%	-6%	?	/
CN(C)c1ccc2c(c1)N=C(c1ccco1)OP2(=S)N1CCOCC1 (stereo unspecified)	79µM*	14µM*	11µM*	14µM*	?	-8%
Cc1ccc(N2C(=O)NC(=O)/C(=C\c3cc(C)n(-c4ccc(C(=O)O)cc4)c3C)C2=O)cc1	-24%	?	21%	-23%	-33%	/
O=c1[nH]c(=O)n(Cc2ccco2)c(O)c1C=NCc1ccco1	-16%	-4%[0.501 µM]	7%	25µM*	56µM*	?
CC(N=Cc1c(O)[nH]c(=O)[nH]c1=O)c1ccccc1 (stereo unspecified)	-18%	5.6µM*	9%	9%	-1%	-2%
C[C@]12C/C(=C/O)C(=O)C[C@@H]1CC[C@@H]1[C@@H]2CC[C@@]2(C)[C@H]1CC[C@]2(C)O	/	18µM*	/	1%	/	/
COc1ccc(/C=C2/C(=O)NC(=O)N(Cc3ccco3)C2=O)cc1	/	10µM*	/	?	32µM*	8.9µM*
O=C1NC(=O)C(=Cc2ccc(Sc3ccccc3)o2)C(=O)N1	?	-23%[12.7 µM]	3%	25µM*	?	-6%
OCCCc1ccc(O)c(O)c1	40µM*	-122%[59 µM]	?	50µM*	-14%	18%
COc1ccc(-c2nc(CSCC(=O)N3CCN(c4ccc(F)cc4)CC3)c(C)o2)cc1	50µM*	-49%[59 µM]	-24%	/	-25%	/
Cc1cc(/C=C2\C(=O)NC(=O)N(c3cccc(F)c3)C2=O)c(C)n1-c1ccc(C(=O)O)c(Cl)c1	-35%	35µM*	4%	-26%	?	?
Cc1cccc(C)c1OCc1n[nH]c(=S)n1N	18µM*	1.8µM*	-18%	50µM*	?	3%
O=c1c2ccccc2nc(CNc2ccccc2)n1-c1ccccc1	-24%	32µM*	45%	-4%	-12%	-13%
Fc1ccc(C(OCCN2CCN(C/C=C/c3ccccc3)CC2)c2ccc(F)cc2)cc1	/	11µM*	/	45µM*	/	/
CNc1ccc(C(=O)CC(O)CCC(C)C2OC(=O)CC(O)CC(=O)CC(O)CC(O)CC(O)CC(O)CC3(O)CC(O)C(C(=O)OC)C(CC(O[C@@H]4OC(C)C(O)C(N)C4O)/C=C/C=C/C=C/C=C/C=C/C=C/C=C/C2C)O3)cc1 (stereo partly specified)	/	7%[2.33 µM]	/	-14%	/	/
CC(N)C(=O)NC1C2C(=C(O)CC(O)C2O)C(=O)OC1(C)C(Cl)Cl (stereo unspecified)	25µM*	/	-10%	/	/	/
CSc1ccc(CN2CCN(c3ccccc3C)CC2)cc1	4.5µM*	13µM*	-12%	-27%	?	-4%
CC1=CCCC2C1(C)CCC(C)C2(C)CC/C(C)=C/C[n+]1cn(C)c2c(N)ncnc21 (stereo unspecified)	/	-17%[2.33 µM]	/	-25%	/	/
O=C1NC(=O)C(=Cc2ccc(-c3ccc(F)cc3O)o2)C(=O)N1	?	7.1µM*	-16%	50µM*	56µM*	?
FC(F)OC(F)(F)C(F)Cl (stereo unspecified)	/	9%[12.7 µM]	/	11%	/	/
CN(C)CCO	/	23%[59 µM]	/	4%	/	/
Cc1ccc(/C=C2\C(=O)NC(=O)N(Cc3ccccc3Cl)C2=O)o1	-14%	13µM*	17%	71µM*	32µM*	-25%
COc1ccc2c(c1)CC1(CN2C)C(=O)NC(=O)N(c2ccc(C)cc2)C1=O (stereo unspecified)	-8%	?	49%	-5%	?	/
Cc1ccc(C2(O)CN3CCC2CC3)cc1 (stereo unspecified)	-13%	16%	17%	-9%	-3%	/
SMILES	JMJD2A Tudor inh	G9a inh	HP1b binding inh	Sfp inh	BAZ2B inh	L3MBTL1 inh
Cc1ccc2c(c1)C1CN(C)CCC1N2C(=O)c1ccc(Br)o1 (stereo unspecified)	-9%	79µM*	5%	-6%	-6%	/
N#Cc1cccc(NC(=O)N2CC3(CCN(C(=O)Oc4ccccc4)CC3)C2)c1	/	11%[12.7 µM]	/	14%	/	/
C/C=C1/CN2CC[C@]34C(=C(C=O)[C@@H]1C[C@H]23)Nc1c(O)cccc14	/	/	/	-14%	/	/
CCn1c(C)cc(/C=C2\C(=O)NC(=O)N(c3ccccc3C)C2=O)c1C	-3%	?	31%	10%	-34%	-14%
COc1cc2c(c(OC)c1OC)-c1ccc(O)c(=O)cc1[C@@H](NC(C)=O)CC2	56µM*	/	51%	-27%	/	-8%
O=C(CN1CCCCC1)NNC(=O)c1cccc(Br)c1	-16%	15%	47%	11%	2%	/
CCN(CC)c1ccc(CNCCc2ccc(F)cc2)cc1	?	13µM*	-17%	2%	45µM*	-21%
CN1CC(C(=O)c2ccc(Cl)cc2)C(c2ccc(N(C)C)cc2)C1 (stereo unspecified)	50µM*	35µM*	-36%	2%	35µM*	?
CC(C)OC(=O)c1c(N)n(Cc2ccco2)c2nc3ccccc3nc12	12%	3.5µM*	67%	50µM*	-12%	8%
Cc1[nH]cnc1CCN	/	/	/	-12%	/	/
O=C1NC(=O)N(c2ccccc2F)C(=O)/C1=C/c1ccc(Oc2ccc([N+](=O)[O-])cn2)cc1	?	20µM*	-3%	50µM*	56µM*	/
CCCC12CN3CCN(C1)CC(CCC)(C3)C2=O	-9%	11%	8%	18%	0%	-2%
CCC1C(=O)OC[C@H]1Cc1cncn1C (stereo partly specified)	/	?	/	-10%	/	/
COC(=O)C(C)Oc1ccc(Cc2ncc(C(F)(F)F)cc2Cl)cc1 (stereo unspecified)	56%	4%[2.33 µM]	117%	5%	80%	/
O=C(OC1Cc2c(O)cc(O)cc2OC1c1cc(O)c(O)c(O)c1)c1cc(O)c(O)c(O)c1 (stereo unspecified)	/	/	/	18µM*	/	/
CCN(CC)/[N+]([O-])=N/O	/	-37%[2.33 µM]	/	-8%	/	/
Cc1cc(N(CCCl)CCCl)ccc1C=Cc1ccncn1	30%	/	117%	/	/	/
COC(=O)[C@]1(C)CC[C@@]2(C)CC[C@@]3(C)C4=CC=C5C(=CC(=O)C(O)=C5C)[C@@]4(C)CC[C@@]3(C)C2C1 (stereo partly specified)	/	?	/	-85%	/	/
O=C(O)/C=C/CO	/	22%[59 µM]	/	17%	/	/
CNC(C)[C@@H](O)c1ccc(O)cc1 (stereo partly specified)	/	-10%[12.7 µM]	/	-2%	/	/
CCOC(=O)c1ccc(NC(=O)CSc2nc3c(cc2C#N)N2CCC3CC2)cc1	4%	10%[59 µM]	47%	/	-3%	/
CCCn1c(C(C)C)n[nH]c1=S	?	35µM*	31%	0%	3%	/
